Compound activity (PubChem)
Hits are enriched below; roughly 2.9% of the tested compounds scored in any of these assays.
MEKK3 PB1 HTS: MEKK3-MEK5 PB1 interaction, increase or decrease. AID 1529. binding response (% of control), % at 10 µM. Q99759. actives 1.4% (n = 290,000). bead-based flow cytometry, Alexa488-MEK5 binding to MEKK3; actives lie on both sides; 0 = blocked by unlabeled MEK5, 100 = vehicle;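 active means binding response more than 3 SD above or below the average of its plate-row segment, actives on both sides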;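 further: Alexa488 bead fluorescence after subtracting the streptavidin-only scavenger bead signal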
MEKK2mut PB1 HTS: signal of MEK5 binding to mutant human MEKK2 PB1 domain; bead flow cytometry, Alexa488-MEK5 binding to MEKK2 mutant; AID 1530; actives 0.35% (n = 290,000); percent response, % at 10 µM; in the data active means percent response above about 24%, passing the limit was not always enough
B2AR ag: agonists of human beta-2 adrenergic receptor inducing internalization; response, % (concentration not given with the values); Am2.2-beta2AR cells, FAP receptor internalization, flow cytometry; P07550; actives 0.43% (n = 340,000);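 active means response above a set limit, near 3 SD of response in nonfluorescent compounds, cut at about 42% in these data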
GRK2 inh: human GRK2 inhibition via aptamer displacement; bead flow cytometry, FAM-aptamer displacement from GRK2; inhibition of aptamer binding, % at 10 µM; actives 0.59% (n = 330,000); AID 488847;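 active means inhibition of aptamer binding above 40%, roughly 3 SD of noise, on plates passing a quality check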;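 further: median bead fluorescence of bound FAM aptamer so fluorescent compounds give negative values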
Target sequence (P25098 whole entry, looked up): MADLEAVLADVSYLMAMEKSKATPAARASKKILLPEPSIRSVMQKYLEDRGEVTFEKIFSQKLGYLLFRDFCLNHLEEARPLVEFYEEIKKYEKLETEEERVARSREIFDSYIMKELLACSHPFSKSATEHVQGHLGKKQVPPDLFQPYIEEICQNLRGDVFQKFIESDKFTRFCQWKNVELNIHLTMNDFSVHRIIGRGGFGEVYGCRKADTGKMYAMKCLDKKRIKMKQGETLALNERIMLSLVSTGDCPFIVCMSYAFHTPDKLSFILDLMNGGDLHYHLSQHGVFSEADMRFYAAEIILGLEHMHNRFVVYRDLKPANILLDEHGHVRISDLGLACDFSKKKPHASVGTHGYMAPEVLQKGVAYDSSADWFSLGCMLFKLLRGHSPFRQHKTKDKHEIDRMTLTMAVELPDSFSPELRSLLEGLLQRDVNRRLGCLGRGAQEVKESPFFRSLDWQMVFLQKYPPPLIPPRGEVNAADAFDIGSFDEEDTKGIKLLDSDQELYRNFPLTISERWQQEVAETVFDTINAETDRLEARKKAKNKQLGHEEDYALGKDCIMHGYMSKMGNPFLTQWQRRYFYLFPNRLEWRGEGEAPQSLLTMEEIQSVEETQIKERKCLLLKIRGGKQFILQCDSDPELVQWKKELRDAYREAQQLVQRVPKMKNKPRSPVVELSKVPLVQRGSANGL
MEKK2wt PB1 HTS: raises or lowers MEK5 binding to wildtype human MEKK2 PB1 domain. Q9Y2U5. bead flow cytometry, Alexa488-MEK5 binding to MEKK2 WT; actives lie on both sides. binding response (% of control), % at 10 µM. actives 1.1% (n = 290,000); in the data active means binding response below about 67% or above about 130%
GRK2 inh confirm: human GRK2 inhibition confirmation, cherry pick 1 | bead-bound GRK2, FAM-aptamer displacement, flow cytometry | shares compounds with GRK2 inh | actives 4% (n = 2,000) | aptamer displacement, % at 10 µM | AID 504451;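 active means aptamer displacement above 40%, near three times the noise of non-fluorescent compounds, on plates passing quality checks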;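 further: negative values mostly reflect intrinsic compound fluorescence rather than true enhancement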
Aptamer quench SP: aptamer fluorescence quenching in GRK2 counter-screen; shares compounds with GRK2 inh; Carboxyfluorescein RNA aptamer on beads, flow cytometry quenching; hits give low values; AID 504580; fluorescence response (% of DMSO), % at 10 µM; 2,000 tested, under 10 active;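 active means compounds that quench the bead-bound fluorescent RNA probe, cutting fluorescence to under half of the solvent control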;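 further: counterscreen run without GRK2 so only probe quenching by compound is measured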
GRK2 CP2: human GRK2 inhibition confirmation, cherry pick 2. 360 tested, under 10 active. shares compounds with GRK2 inh. inhibition of aptamer binding, % at 10 µM. bead-bound GRK2, FAM-aptamer displacement, flow cytometry;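 active means inhibition of aptamer binding above 40%, about triple the noise seen with nonglowing compounds, on plates passing quality control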;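 further: negative values mostly come from compounds that fluoresce themselves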
FAM quench SP: counter-screen for GRK2 binding hits: quenchers of fluorescent RNA aptamer. shares compounds with GRK2 inh. carboxyfluorescein RNA aptamer beads, flow cytometry quenching; hits give low values. fluorescence response vs DMSO, % at 10 µM. 360 tested, under 10 active;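 active means response vs DMSO under 50%, meaning signal dropped by over half, treated as fluorescence quencher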;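 further: labelled aptamer on streptavidin beads without GRK2 as a quench counter-screen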
Hits are given with their value; 0 = inactive; - = no result shown.

SMILES | MEKK3 PB1 HTS | MEKK2mut PB1 HTS | B2AR ag | GRK2 inh | MEKK2wt PB1 HTS | GRK2 inh confirm | Aptamer quench SP | others
COc1ccc(CCNC(=S)NC2CCN(Cc3ccccc3)CC2)cc1 | 0 | 0 | 0 | 0 | 0 | - | -
CCOC(=O)C1=C(C)NC(=S)NC1c1ccc(OCC(=O)N2CCCCCC2)c(OC)c1 (configuration not stated) | 0 | 0 | 0 | 0 | 0 | - | -
NS(=O)(=O)c1cccc(NC(=O)c2ccno2)c1 | 0 | 0 | 0 | 0 | 0 | - | -
CCCCn1c(N)c(N(Cc2ccccc2OC)C(=O)CN2C(=O)NC(C)(c3ccccc3)C2=O)c(=O)[nH]c1=O (configuration not stated) | - | - | 0 | 0 | - | - | -
O=C(COC(=O)CCNS(=O)(=O)c1ccccc1)NC(=O)c1ccccc1 | - | - | 0 | 0 | - | - | -
O=C(NNS(=O)(=O)c1ccc(F)cc1F)c1csc(-c2cccnc2)n1 | 0 | 0 | 0 | 0 | 0 | - | -
Nc1nc(Nc2ccc(Cl)cc2)n[nH]1 | 0 | 0 | 0 | 0 | 0 | - | -
Cc1ccc(CSc2nnc(-c3ccncc3)o2)c(C)c1 | 0 | 0 | 0 | 0 | 0 | - | -
CC1(c2ccccc2)CC(C)(C)N2C(=O)Cc3cccc1c32 (configuration not stated) | 0 | 0 | 0 | 50.0 | 0 | 0 | 0
O=S(=O)(c1cccc(Cl)c1Cl)N1CCCCC1 | 0 | 0 | 0 | 82 | 0 | 0 | 0
CCOc1ccccc1CNC(=O)Cn1ccc2cc(S(=O)(=O)N3CCCC3)ccc21 | 0 | 0 | 0 | 0 | 0 | - | -
Nc1nc2c(nc(N3CCCCC3)n2[C@@H]2O[C@H](CO)[C@@H](O)[C@H]2O)c(=O)[nH]1 | 0 | 0 | 0 | 93 | 0 | 0 | 0
Cc1ccc(-c2ccc(CCC(=O)O)n2CC(=O)O)cc1 | 0 | 0 | 0 | 89.0 | 0 | 0 | 0
Nc1nnnn1/N=C/c1ccccc1OCc1ccc(Cl)cc1 | 0 | 0 | 0 | 74 | 0 | 0 | 0
COC(=O)Cc1c(O)ccn(C2CC2)c1=O | 0 | 0 | 0 | 75.0 | 0 | 0 | 0
CCCCc1nnc(NC(=O)C(C)Sc2nc(O)c(Cc3ccccc3)c(=O)[nH]2)s1 (configuration not stated) | 0 | 0 | 0 | 0 | 0 | - | -
COc1ccc(C2=C(C=O)Cc3ccccc3O2)cc1 | - | - | 0 | 0 | - | - | -
Cc1c(Cl)cccc1NC(=O)CCN1CCC(C(N)=O)CC1 | 0 | 0 | 0 | 0 | 0 | - | -
Cc1cccc(Cn2c(=O)oc3ccc(C)cc32)c1 | 0 | 0 | 0 | 68.0 | 0 | 0 | 0
COc1ccc(F)cc1C1=CC(=O)C[C@H](c2ccc3c(c2)OCO3)C1 | - | - | 0 | 41.0 | - | 0 | 0
C/C(=N\OCc1ccc(C#N)cc1)c1ccc(S(=O)(=O)N(C)C)cc1 | 0 | 0 | 0 | 47 | 0 | 0 | 0
O=C(O)[C@H](Cc1ccccc1)NC(=O)N1CCCCCC1 | 0 | 0 | 0 | 100.0 | 0 | 0 | 0
Cc1nc2scc(-c3ccc(C(C)(C)C)cc3)c2c(=O)n1N | 0 | 0 | 0 | 0 | 0 | - | -
O=C(c1ccc2c(=O)n(CCc3ccccc3)c(=O)[nH]c2c1)N1CCN(c2ccccc2)CC1 | 0 | 0 | 0 | 88.0 | 0 | 0 | 0
Cc1ccc2nc(N3CCN(c4ccccc4F)CC3)c(C=O)c(=O)n2c1 | 0 | 0 | 0 | 64 | 0 | 0 | 0
SMILES | MEKK3 PB1 HTS | MEKK2mut PB1 HTS | B2AR ag | GRK2 inh | MEKK2wt PB1 HTS | GRK2 inh confirm | Aptamer quench SP | others
O=C(COc1ccc(Br)cc1)N(Cc1ccco1)C1CCS(=O)(=O)C1 (configuration not stated) | 0 | 0 | 0 | 0 | 0 | - | -
O=C(Nc1cccc(C(=O)O)c1)/C(=C\c1ccc(F)cc1)NC(=O)c1ccco1 | 0 | 0 | 0 | 0 | 0 | - | -
Cc1ccc(S(=O)(=O)C2(C(=O)Nc3ccc4c(c3)OCO4)CC2)cc1 | 0 | 0 | 0 | 0 | 0 | - | - | GRK2 CP2=0;FAM quench SP=0
C#CCOCCOCCOCCNc1nc(N2CCN(C(=O)[C@H](C)n3cc(CCC(=O)O)nn3)CC2)nc(N2CCN(C(=O)[C@H](CCCCN)n3cc(CCCC)nn3)CC2)n1 | - | - | 0 | - | - | - | -
COc1c(/C=N/Nc2ccc(C(=O)O)cc2)c(CCN(C)C(C)=O)cc2c1OCO2 | 0 | 0 | 0 | 0 | 0 | - | -
C/C(=N\NC(=S)Nc1cccc(C)c1)c1ccccc1 | 0 | 0 | 0 | 0 | 0 | - | -
COc1ccc(-n2c(=O)[nH]c3cc(C(=O)NCCc4ccccc4)ccc3c2=O)cc1OC | 0 | 0 | 0 | 0 | 0 | - | -
COc1cc2c(cc1OC)C(COc1ccc([N+](=O)[O-])cc1)NCC2 (configuration not stated) | 0 | 0 | 0 | 0 | 0 | - | -
CC(C)(C)OC(=O)C[C@H]1C/C=C\C[C@H](CC(=O)NCCO)C(=O)N[C@@H](Cc2ccccc2)COC1=O | - | - | 0 | 0 | - | - | -
CC(C)(C)c1ccc(C(=O)N2CCC(C(=O)NCCC3=CCCCC3)CC2)cc1 | 0 | 0 | 0 | 74 | 0 | 0 | 0
O=C(CSc1nnc(NC(=O)c2ccccc2F)s1)NCc1ccco1 | 0 | 0 | 0 | 0 | 0 | - | -
CN(C(=O)COC(=O)CSc1ccc(C(N)=O)cc1[N+](=O)[O-])C1CCCCC1 | - | - | 0 | 0 | - | - | -
Cc1cccc(C(=O)NCCC(=O)Nc2ccc(F)c([N+](=O)[O-])c2)c1 | 0 | 0 | 0 | 0 | 0 | - | -
N=c1oc2cc(O)ccc2cc1C(=O)Nc1nc2ccccc2s1 | 0 | 0 | 0 | 0 | 0 | 0 | 0
CC(C)(C)NC(=S)N1CCC(C(=O)c2ccc(Cl)cc2)CC1 | 0 | 0 | 0 | 0 | 0 | - | -
COc1ccc(Cc2nnc(SCC(=O)Nc3ccccc3C)n(N)c2=O)cc1 | - | - | 0 | 100.0 | - | 0 | 0
CC(=O)NC1(C(F)(F)F)N=C(c2ccccc2)NC1=O (configuration not stated) | 0 | 0 | 0 | - | 0 | - | -
Cc1cccc(Oc2ccc(Cl)cc2N)c1 | 0 | 0 | 0 | 0 | 0 | - | -
CCc1c(C(=O)N/N=C/c2ccco2)nnn1-c1nonc1N | 0 | 0 | 0 | 0 | 0 | - | -
COc1ccc(C(=O)NNC(=O)CSc2nc3c([nH]2)c(=O)n(C)c(=O)n3C)cc1 | 0 | 0 | 0 | 100.0 | 0 | 0 | 0
COc1ccc(-n2nc(C(=O)NCc3cc(OC)ccc3OC)c3c4ccccc4n(C)c3c2=O)cc1 | 0 | 0 | 0 | 77 | 0 | 0 | 0
CCCNC(=O)C(Cc1ccccc1F)NC(=O)c1ccccn1 (configuration not stated) | - | - | 0 | 86 | - | 0 | 0 | GRK2 CP2=0;FAM quench SP=0
O=C(CNC(=O)c1cccc(N2C(=O)c3ccccc3C2=O)c1)Nc1ccc(F)c(F)c1 | - | - | 0 | 0 | - | - | -
